High-throughput results as filed in PubChem BioAssay.
APE1 inh – blocks human APE1 abasic DNA cleavage | P27695 | recombinant APE1, TAMRA/BHQ-2 abasic DNA cleavage fluorescence | Potency, µM (highest dose often 65.8 µM), inactives show top-dose activity change, negative = inhibition, actives largely listed as inhibitors | 350,000 tested, 0.35% active | AID 2517;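 further: plate controls were vehicle for no effect and reference inhibitor for full effect; nearly all actives have a fitted effect of over 55% in size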
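Kinetic fluorescence read (525 ex/598 em nm, three reads 60 s apart) of AP-site incision; signal = third minus first read. Enzyme 0.75 nM, dual-labelled THF duplex 50 nM, compound preincubation 15 min RT.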
L3MBTL1 block – blocks human L3MBTL1. AlphaScreen L3MBTL1–H3K9me1 peptide binding. Potency, µM (highest dose often 57.1 µM), inactives show at the highest dose activity, negative = inhibition, actives largely listed as inhibitors. 230,000 tested, 0.66% active. AID 485360; further: nearly all actives have a fitted effect of over 60% in size
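AlphaScreen proximity signal between nickel-chelate acceptor and streptavidin donor beads (final 10 ug/mL) reports binding of 50 nM L3MBTL1 to 75 nM biotin-H3 K9me1 peptide; complex incubated with compounds 30 min at room temperature; cefsulodin titration as control.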
BLM helicase inh – Bloom syndrome helicase (human) inhibition; P54132; recombinant BLM DNA unwinding, fluorescence dequenching; Potency, µM (doses to about 56.1 µM), for inactives: at the top dose activity change, negative = inhibition, actives largely listed as inhibitors; 350,000 tested, 0.2% active; AID 2528;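 further: plate controls were vehicle for no effect and no enzyme for full effect; nearly all actives have a fitted effect of over 35% in size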
RECQ1 inh-1 – inhibitors of human RECQ1 DNA helicase | P46063 | RECQ1 DNA unwinding, red fluorescence kinetic read | Potency, µM (highest dose often 57.3 µM), for inactives: top-dose activity, negative = inhibition, most hits filed as inhibitors | 240,000 tested, 0.54% active | AID 2549;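 further: plate controls were vehicle for no effect and no enzyme for full effect; nearly all actives have a fitted effect of over 30% in size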
Target sequence (P46063 whole entry, looked up): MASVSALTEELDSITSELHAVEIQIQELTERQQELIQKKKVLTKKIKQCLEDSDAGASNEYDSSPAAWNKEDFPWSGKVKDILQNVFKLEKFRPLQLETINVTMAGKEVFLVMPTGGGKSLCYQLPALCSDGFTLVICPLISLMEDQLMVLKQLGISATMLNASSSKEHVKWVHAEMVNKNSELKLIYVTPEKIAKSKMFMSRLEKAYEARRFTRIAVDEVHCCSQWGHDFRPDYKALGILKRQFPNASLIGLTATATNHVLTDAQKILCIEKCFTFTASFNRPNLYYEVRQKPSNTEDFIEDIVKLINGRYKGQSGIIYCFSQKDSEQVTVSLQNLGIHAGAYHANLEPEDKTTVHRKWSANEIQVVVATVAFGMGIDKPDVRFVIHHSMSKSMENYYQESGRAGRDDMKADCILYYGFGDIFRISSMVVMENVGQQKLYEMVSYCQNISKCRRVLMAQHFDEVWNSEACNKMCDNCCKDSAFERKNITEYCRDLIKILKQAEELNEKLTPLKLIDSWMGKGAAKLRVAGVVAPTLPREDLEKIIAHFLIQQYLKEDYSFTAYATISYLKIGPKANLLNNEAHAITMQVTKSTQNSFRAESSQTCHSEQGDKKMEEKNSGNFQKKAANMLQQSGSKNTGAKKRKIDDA
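50 nM RECQ1T1 preincubated 15 min with compound in Tris pH 8.0 buffer with MgCl2, DTT, Tween-20 and 2.5 ug/ml poly(dI-dC); started with 200 nM TAMRA/BHQ-2 forked duplex and 2 mM ATP. Unwinding read as fluorescence (525/598 nm), two reads 2 h apart.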
RECQ1 conf – confirmation of human RECQ1 helicase inhibitors. shares compounds with RECQ1 inh-1. RECQ1 helicase DNA unwinding, fluorescence. Potency, µM (top dose mostly 229 µM), for inactives: top-dose activity change, negative = inhibition, actives largely listed as inhibitors. 610 tested, 28% active. AID 2708; further: nearly all actives have a fitted effect of over 45% in size
RECQ1 ADP FP – ADP displacement flagged in RECQ1 inhibitor counter-screen; shares compounds with RECQ1 inh-1; ADP fluorescence polarization displacement counterscreen; Potency, µM (titrated, usually from 228 µM), for the others: at the highest dose activity change, negative = inhibition, actives largely listed as inhibitors; 530 tested, 27% active; AID 2711; further: nearly all actives have a fitted effect of over 45% in size
RECQ1 inh-2 – confirmation of human RECQ1 helicase inhibitors | shares compounds with RECQ1 inh-1 | Potency, µM (series often up to 119 µM), inactives show at the highest dose activity, negative = inhibition, hits mostly inhibitors | 1,100 tested, 15% active | recombinant RECQ1 DNA unwinding, red fluorescence; further: nearly all actives have a fitted effect of over 50% in size
Numbers without * were called inactive; i = inactive; u = inconclusive; x = no result shown; ! = not confirmed by another sample; [ ] = remark or other dose. An excerpt weighted towards active compounds, which were near 0.78% of everything screened. The call rests on the fitted dose curve; in most records, active means well fitted curve in the direction sought with a large enough effect; inconclusive means small, poorly fitted or top-dose-only effect, or another doubt; inactive means no such curve, though single readings can be large; an effect the other way counts as inactive or inconclusive. Unless noted, on the % scale 0 is the no-effect control and ±100 the full control effect; potency means the concentration at half of the fitted maximal effect.

SMILES	APE1 inh	L3MBTL1 block	BLM helicase inh	RECQ1 inh-1	RECQ1 inh-2	others
COc1ccc(S(=O)(=O)NCc2ccc3c(c2)cc(C)n3C)cc1	-10.7%	-4.6%	-12.9%	31.6µM*	u
C[C@](N)(Cc1ccc(O)c(O)c1)C(=O)O	1.58µM*!	u	17.8µM*!	2.24µM*!	x	RECQ1 conf=1.41µM*!;RECQ1 ADP FP=12.6µM*
O=C1CSC(=S)N1c1cccnc1	5.8%	-3.0%	-4.6%	31.6µM*	-1.9%
CNc1ccc(Br)cc(C(=O)/C=C/c2ccc(OC)cc2OC)c1=O	-8.9%	u	u	-14.8%	x
COC(=O)C/C=C\[C@@H](C)[C@@H](/C=N\OC[C@@H](O)COCc1ccco1)OC	-1.6%[12.4 µM]	x	-0.2%[12.4 µM]	13.4%[11.5 µM]	x
COc1ccc(CC(=O)NCc2nc3cccnc3n2Cc2ccc(C)cc2)cc1	x	x	-1.4%	x	x
CC(=O)C1=C(C)OC2(O)c3ccccc3C(=O)C12O (configuration not stated)	u	-9.0%	-26.6%	u	-11.6%
Cc1nc2c(c(=O)[nH]1)CSCC2	13.6%	x	-0.2%	-10.0%	x
CC(=O)O[C@@H]1CC2CCC1(C)C2(C)C (some centres not stated)	-0.1%	x	x	x	x
O=C(NCc1ccco1)C1CCCCN1S(=O)(=O)c1ccc(F)cc1 (configuration not stated)	12.9%	4.4%	-0.3%	u	-9.7%
CC(=O)N1c2ccc(S(=O)(=O)Nc3ccc(Cl)cc3C)cc2CC1C (configuration not stated)	x	x	2.0%	x	x
Cn1c(CO)cnc1S(=O)(=O)Cc1ccc(Cl)cc1	11.8%	2.9%	-0.3%	u	-9.9%
O=C(COC(=O)C1CC(=O)N(Cc2ccccc2)C1)c1ccc(Br)cc1 (configuration not stated)	u	3.1%	1.3%	-11.1%	x
CCOc1ccc2nc(SCC(=O)N3c4ccccc4Sc4ccccc43)sc2c1	15.7%	-3.5%	0.3%	-0.7%	x	RECQ1 conf=-7.3%;RECQ1 ADP FP=15.2%
COc1ccc(C(CC(=O)N2CCCC(C)C2)c2c(OC)cc(OC)c3c(-c4ccccc4)cc(=O)oc23)cc1 (configuration not stated)	u	x	-29.1%	i	x
CC[C@@H](C)[C@@H](CO[C@@H](Cc1ccccc1)C(=O)N[C@@H](CCS(C)(=O)=O)C(=O)OC(C)C)NC[C@@H](N)CS	-2.2%	x	0.6%	-19.8%	x
CN(C)/C=C1\C(=O)ON=C1c1ccccc1	-4.7%	11.0%	1.7%	-4.6%	x
Cc1ccc(CNC(=O)C(Cc2ccccc2)NS(=O)(=O)c2ccc3c(c2)CCC(=O)N3)cc1 (configuration not stated)	-2.5%	x	-0.3%	-3.9%	x	RECQ1 conf=-5.6%;RECQ1 ADP FP=11.2%
COc1ccccc1CNC(=O)CCCn1c(=O)c2ccccc2n(Cc2ccc(F)cc2)c1=O	x	x	-1.9%	x	x
CCCC1=NN2C(=N)/C(=C\c3ccc(SCc4ccco4)o3)C(=O)N=C2S1	3.98µM*	x	u	10µM*	35.5µM*
C=C(C)C(=O)Nc1cccc(C2=NOC3(C2)C[C@@H](C(N)=O)N(C(=O)c2cc([N+](=O)[O-])cc([N+](=O)[O-])c2)C3)c1 (some centres not stated)	7.2%	x	-1.8%	-21.3%	x
CCCCC1=CC2=CC(=O)C(C)(OC(=O)C3CCCC3)C(=O)C2=CO1 (configuration not stated)	0.6%	x	0.1%	u	79.4µM*
CO/N=C(/C(=O)N[C@@H]1C(=O)N2C(C(=O)O)=C(CSC(=O)c3ccco3)CSC12)c1csc(N)n1 (some centres not stated)	x	x	-0.3%	x	x
O=C(c1cccc(F)c1)N1CCC2(CC1)CN(c1ccc(-c3ccccc3)cc1)C2	-5.0%	x	-9.2%	-3.3%	x
COc1ccc2c(COC(=O)CC3Sc4ccccc4NC3=O)cc(=O)oc2c1 (configuration not stated)	5.9%	u	-18.8%	10.0%	x
SMILES	APE1 inh	L3MBTL1 block	BLM helicase inh	RECQ1 inh-1	RECQ1 inh-2	others
O=C(O)CCC(=O)N1CCc2cc(S(=O)(=O)NC3CCCc4ccccc43)ccc21 (configuration not stated)	-1.3%	50.0%	3.6%	-12.8%	x	RECQ1 conf=5.7%;RECQ1 ADP FP=-1.0%
CCNc1ccc(Br)cc(C(=O)/C=C/c2ccc(Cl)cc2)c1=O	1.6%	-18.0%	-19.7%	31.6µM*	-28.8%
Oc1c(Br)cc(Br)cc1/C=N/NC(=S)N[C@H]1CC2C=CC1C2 (some centres not stated)	-2.5%	-69.6%	-19.6%	-23.8%	x
COc1ccc2[nH]cc(CCNc3ncnc4ccc(-c5ccoc5)cc34)c2c1	-3.5%	x	-1.4%	u	u
CN1/C(=C\C(=S)NC(=O)c2ccccc2Cl)C(C)(C)c2ccccc21	-4.5%	u	-4.3%	25.1µM*	u
Cc1ccc(NC(=O)c2cc(S(=O)(=O)NCCc3ccccc3)ccc2F)cc1Cl	-5.1%	6.6%	-9.9%	u	-19.3%
O=C1NC(=S)S/C1=C\c1ccc(SCc2ccco2)o1	1.78µM*	3.55µM*	u	5.01µM*	x	RECQ1 conf=39.8µM*
COc1cccc(CNc2ccc3c(c2)nc(C)n3C)c1OC	22.0%	-5.3%	-1.0%	x	x
COC(=O)c1cn(C)c2ccc(S(=O)(=O)N3CCCC3)cc2c1=O	-3.4%	-4.5%	-2.0%	u	-31.0%
O=Cc1ccc(O)c(O)c1	3.6%	0.9%	-6.2%	-5.3%	x
CCOc1ccc(-c2cn3c(n2)sc2cc(C(=O)NCCCc4ccccc4)ccc23)cc1	x	x	2.2%	x	x
COc1ccc(-c2nc3cnc(OC)nc3n(-c3ccc(OC)cc3)c2=O)cc1	1.5%	x	0.7%	-2.2%	x
O=C(NCc1ccco1)c1ccc(S(=O)(=O)N2CCOCC2)cc1	31.6µM*	35.5µM*	-26.6%	u	-20.3%
Oc1ccc(COCc2ccc(F)cc2)c2cccnc12	7.0%	u	x	x	x
CC(C)(C)CNc1nc(C#N)nc(Nc2ccccc2)n1	-5.0%	x	-9.4%	i	x
CCOCCc1nn2c(=O)cc(COC(=O)CNC(=O)c3ccc(F)cc3)nc2s1	x	x	1.2%	x	x
Cc1cc2cc(CNC(=O)c3ccc(S(=O)(=O)N4CCCC4)cc3)ccc2n1C	-5.0%	-7.6%	-12.1%	u	-5.6%
CC(C)(C)n1ncc2c(=O)n(Cc3ccc(SC(=O)O)cc3Cl)cnc21	17.8%	x	x	x	x
CC(C)CC1=C/C(=C/c2ccc(-c3ccccc3)o2)C(=O)O1	u	u	-25.0%	25.1µM*	x	RECQ1 conf=u
Nc1c(N)c2ccccc2oc1=O	17.4%	x	-4.4%	-7.0%	x
